# PubChem BioAssay (NCATS)
# Results filed as inconclusive are left out. Entries that show only a call come without a potency. The source made the active and inactive calls. Calls come from the whole dose curve; as a rule, active = well fitted curve in the direction sought with a large enough effect; inconclusive = small, poorly fitted or top-dose-only effect, or another doubt; inactive = no such curve, though single readings can be large; an effect the other way counts as inactive or inconclusive.
# Legend:
# [1] = Quantitative High-Throughput drug screen in 47 multiple myeloma cell lines against the NCATS MIPE library collection: ARD_JJKsccE7 cell viability assay (AID 1918929; note: potency is the fitted concentration of half-maximal effect)
# How it was run: (§1)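 Viability readout: CellTiter-Glo luminescence following 5 min room-temperature incubation with reagent. Prior exposure: 48 h, 37C, humidified 5% CO2, 500 cells per well.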
# [2] = Quantitative High-Throughput drug screen in 47 multiple myeloma cell lines against the NCATS MIPE library collection: KMM1_JCRB cell viability assay (AID 1918960); note: nearly all actives have a fitted effect of over 30% in size; note: potency is the fitted concentration of half-maximal effect
# How it was run: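 CellTiter-Glo luminescence after 48 h exposure gives viability, scaled between DMSO-only (100%) and media-only (0%) controls. Library compounds are pinned onto 500 myeloma cells per well, incubated at 37C with 5% CO2.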
# [3] = Quantitative High-Throughput drug screen in 47 multiple myeloma cell lines against the NCATS MIPE library collection: KHM11_PLB cell viability assay (AID 1918962); note: nearly all actives have a fitted effect of over 35% in size; note: potency is the fitted concentration of half-maximal effect
# How it was run: (§2)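 Myeloma cells (500 per well) were exposed to MIPE 4.0 compounds by pin transfer and incubated 48 hours at 37C, 5% CO2. Viability was read as ATP by CellTiter-Glo luminescence, normalised to DMSO (100%) and media-only (0%) wells.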
# [4] = Quantitative High-Throughput drug screen in 47 multiple myeloma cell lines against the NCATS MIPE library collection: JIM1_ECACC cell viability assay (AID 1918964; note: potency is the fitted concentration of half-maximal effect)
# How it was run: as §1
# [5] = Quantitative High-Throughput drug screen in 47 multiple myeloma cell lines against the NCATS MIPE library collection: INA6_PLB cell viability assay (AID 1918965; note: nearly all actives have a fitted effect of over 55% in size; note: potency is the fitted concentration of half-maximal effect)
# How it was run: (§3)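 CellTiter-Glo ATP luminescence gave viability after 48 h compound treatment at 37C of 500 multiple myeloma cells per well. Normalisation used DMSO-only wells as 100% and media-only wells as 0% viability; primary qHTS of approved and investigational drugs.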
# [6] = Quantitative High-Throughput drug screen in 47 multiple myeloma cell lines against the NCATS MIPE library collection: H1112_PLB cell viability assay (AID 1918967; note: nearly all actives have a fitted effect of over 30% in size; note: potency is the fitted concentration of half-maximal effect)
# How it was run: as §1
# [7] = Quantitative High-Throughput drug screen in 47 multiple myeloma cell lines against the NCATS MIPE library collection: Karpas25_ECACC cell viability assay (AID 1918968; note: nearly all actives have a fitted effect of over 35% in size; note: potency is the fitted concentration of half-maximal effect)
# How it was run: as §1
# [8] = Quantitative High-Throughput drug screen in 47 multiple myeloma cell lines against the NCATS MIPE library collection: KMS12PE_JCRB cell viability assay (AID 1918972); note: nearly all actives have a fitted effect of over 30% in size; note: potency is the fitted concentration of half-maximal effect
# How it was run: as §3
# [9] = Quantitative High-Throughput drug screen in 47 multiple myeloma cell lines against the NCATS MIPE library collection: KMS26_JCRB cell viability assay (AID 1918975); note: nearly all actives have a fitted effect of over 45% in size; note: potency is the fitted concentration of half-maximal effect
# How it was run: (§4)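 Inhibition of cell viability is measured here. Each line was plated at 500 cells per well, treated with MIPE 4.0 drugs, kept 48 hours at 37C, then assayed for ATP content by CellTiter-Glo luminescence.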
# [10] = Quantitative High-Throughput drug screen in 47 multiple myeloma cell lines against the NCATS MIPE library collection: MMM1_PLB cell viability assay (AID 1918976); note: potency is the fitted concentration of half-maximal effect; nearly all actives have a fitted effect of over 35% in size
# How it was run: (§5)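 ATP-based CellTiter-Glo luminescence after 48 h drug exposure (37 °C, 5% CO2) of 500 myeloma cells per well. DMSO-only wells set 100% viability, media-only wells 0%; MIPE 4.0 library added by pin tool.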
# [11] = Quantitative High-Throughput drug screen in 47 multiple myeloma cell lines against the NCATS MIPE library collection: MOLP8_DSMZ cell viability assay (AID 1918977); note: nearly all actives have a fitted effect of over 45% in size; note: potency is the fitted concentration of half-maximal effect
# How it was run: as §5
# [12] = Quantitative High-Throughput drug screen in 47 multiple myeloma cell lines against the NCATS MIPE library collection: NCIH929_DSMZ cell viability assay (AID 1918978); note: nearly all actives have a fitted effect of over 35% in size; note: potency is the fitted concentration of half-maximal effect
# How it was run: as §5
# [13] = Quantitative High-Throughput drug screen in 47 multiple myeloma cell lines against the NCATS MIPE library collection: JIM3_ECACC cell viability assay (AID 1918963; note: nearly all actives have a fitted effect of over 35% in size; note: potency is the fitted concentration of half-maximal effect)
# How it was run: as §2
# [14] = Quantitative High-Throughput drug screen in 47 multiple myeloma cell lines against the NCATS MIPE library collection: KMS27_JCRB cell viability assay (AID 1918970); note: nearly all actives have a fitted effect of over 30% in size; note: potency is the fitted concentration of half-maximal effect
# How it was run: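 Luminescent ATP read-out (CellTiter-Glo, 5 min at room temperature) after 48 h compound exposure of 500 KMS27_JCRB cells per well; DMSO wells define full viability and media-only wells zero.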
# [15] = Quantitative High-Throughput drug screen in 47 multiple myeloma cell lines against the NCATS MIPE library collection: KMS12BM_JCRB cell viability assay (AID 1918971); note: nearly all actives have a fitted effect of over 35% in size; note: potency is the fitted concentration of half-maximal effect
# How it was run: as §4
# [16] = Quantitative High-Throughput drug screen in 47 multiple myeloma cell lines against the NCATS MIPE library collection: Karpas620_DSMZ cell viability assay (AID 1918959); note: nearly all actives have a fitted effect of over 30% in size
# How it was run: as §2
# [17] = Quantitative High-Throughput drug screen in 47 multiple myeloma cell lines against the NCATS MIPE library collection: KMS20_JCRB cell viability assay (AID 1918973); note: nearly all actives have a fitted effect of over 45% in size; note: potency is the fitted concentration of half-maximal effect
# How it was run: as §1
# [18] = Quantitative High-Throughput drug screen in 47 multiple myeloma cell lines against the NCATS MIPE library collection: Karpas417_ECACC cell viability assay (AID 1918961); settings: Karpas417 myeloma viability, CellTiter-Glo ATP luminescence, 48 h; viability (% of DMSO): at 45.8 µM (top of the series); note: potency is the fitted concentration of half-maximal effect
# How it was run: as §3
# [19] = Quantitative High-Throughput drug screen in 47 multiple myeloma cell lines against the NCATS MIPE library collection: JJN3_DSMZ cell viability assay (AID 1918966; note: potency is the fitted concentration of half-maximal effect; nearly all actives have a fitted effect of over 50% in size)
# How it was run: as §1
# [20] = Quantitative High-Throughput drug screen in 47 multiple myeloma cell lines against the NCATS MIPE library collection: KMS21BM_JCRB cell viability assay (AID 1918974); settings: ATP luminescence, 48 h; viability: at 45.8 µM (top of the series) unless noted; note: potency is the fitted concentration of half-maximal effect
# How it was run: as §1
smiles,measurement,setting,value
COc1ccc2cc([C@H](C)C(=O)O)ccc2c1,Potency,[1],inactive
same,Potency,[2],inactive
same,Potency,[3],29.6 µM (active)
same,Potency,[4],inactive
same,Potency,[5],inactive
same,Potency,[6],inactive
same,Potency,[7],20.9 µM (active)
same,Potency,[8],inactive
same,Potency,[9],inactive
same,Potency,[10],16.6 µM (active)
same,Potency,[11],inactive
same,Potency,[12],inactive
C[C@@H](c1ncncc1F)[C@](O)(Cn1cncn1)c1ccc(F)cc1F,Potency,[1],inactive
same,Potency,[2],inactive
same,Potency,[13],inactive
same,Potency,[4],inactive
same,Potency,[5],inactive
same,Potency,[7],inactive
same,Potency,[14],inactive
same,Potency,[8],inactive
same,Potency,[9],inactive
same,Potency,[11],inactive
CCCc1cc(=O)[nH]c(=S)[nH]1,Potency,[1],inactive
same,Potency,[2],inactive
same,Potency,[13],inactive
same,Potency,[4],inactive
same,Potency,[6],inactive
same,Potency,[15],inactive
same,Potency,[8],inactive
same,Potency,[9],inactive
same,Potency,[12],inactive
O=C(O)c1cccnc1Nc1cccc(C(F)(F)F)c1,Potency,[1],inactive
same,Potency,[16],inactive
same,Potency,[2],inactive
same,Potency,[13],inactive
same,Potency,[5],inactive
same,Potency,[6],inactive
same,Potency,[14],inactive
same,Potency,[8],inactive
same,Potency,[17],inactive
same,Potency,[12],inactive
C=CCc1cc(OC)c(O)c(C(=O)NCCO)c1,Potency,[16],inactive
same,Potency,[2],inactive
same,Potency,[18],inactive
same,Potency,[3],inactive
same,Potency,[13],inactive
same,Potency,[5],inactive
same,Potency,[6],inactive
same,Potency,[7],inactive
same,Potency,[8],inactive
same,Potency,[9],inactive
same,Potency,[12],inactive
Cc1cc(Cl)ccc1OCCCC(=O)NO,Potency,[1],20.9 µM (active)
same,Potency,[3],11.8 µM (active)
same,Potency,[13],9.35 µM (active)
same,Potency,[5],7.43 µM (active)
same,Potency,[6],7.43 µM (active)
same,Potency,[7],2.96 µM (active)
same,Potency,[14],3.32 µM (active)
same,Potency,[15],16.6 µM (active)
same,Potency,[8],14.8 µM (active)
same,Potency,[9],8.33 µM (active)
same,Potency,[10],2.64 µM (active)
same,Potency,[11],inactive
same,Potency,[12],2.64 µM (active)
O=C(CCc1ccc(O)cc1)c1c(O)cc(O)cc1O,Potency,[1],0.372 µM (active)
same,Potency,[18],0.132 µM (active)
same,Potency,[3],0.059 µM (active)
same,Potency,[5],0.418 µM (active)
same,Potency,[6],0.148 µM (active)
same,Potency,[7],0.187 µM (active)
same,Potency,[14],1.05 µM (active)
same,Potency,[15],0.332 µM (active)
same,Potency,[9],0.166 µM (active)
same,Potency,[10],0.132 µM (active)
CNC[C@@H](O)[C@@H](O)[C@H](O)[C@H](O)CO,Potency,[1],inactive
same,Potency,[13],inactive
same,Potency,[4],inactive
same,Potency,[7],20.9 µM (active)
same,Potency,[14],inactive
same,Potency,[9],inactive
same,Potency,[12],inactive
O=c1ccc2ccc(O)c(O)c2o1,Potency,[1],inactive
same,Potency,[3],11.8 µM (active)
same,Potency,[19],16.6 µM (active)
same,Potency,[7],3.32 µM (active)
same,Potency,[14],18.7 µM (active)
same,Potency,[15],18.7 µM (active)
same,Potency,[10],7.43 µM (active)
COc1c(O)cc2c(c1O)[C@@H]1O[C@H](CO)[C@@H](O)[C@H](O)[C@H]1OC2=O,Potency,[16],inactive
same,Potency,[2],inactive
same,Potency,[18],inactive
same,Potency,[3],inactive
same,Potency,[13],inactive
same,Potency,[4],inactive
same,Potency,[6],inactive
same,Potency,[14],inactive
same,Potency,[15],4.18 µM (active)
same,Potency,[8],inactive
same,Potency,[17],inactive
same,Potency,[9],inactive
same,Potency,[10],2.35 µM (active)
same,Potency,[12],inactive
CN(C)C(=O)[C@H](O)[C@H](Cc1ccccc1)NC(=O)c1cc2cc(Cl)ccc2[nH]1,Potency,[1],16.6 µM (active)
same,Potency,[3],inactive
same,Potency,[5],0.833 µM (active)
same,Potency,[19],1.66 µM (active)
same,Potency,[7],1.66 µM (active)
same,Potency,[8],2.09 µM (active)
same,Potency,[17],7.43 µM (active)
same,Potency,[9],20.9 µM (active)
same,Potency,[12],1.32 µM (active)
Cc1ccc(C(=O)c2cc(O)c(O)c([N+](=O)[O-])c2)cc1,Potency,[1],20.9 µM (active)
same,Potency,[7],26.4 µM (active)
same,Potency,[14],23.5 µM (active)
same,Potency,[8],18.7 µM (active)
same,Potency,[17],20.9 µM (active)
COc1ccccc1N1CCN(CCN(C(=O)C2CCCCC2)c2ccccn2)CC1,Potency,[1],1.18 µM (active)
same,Potency,[13],inactive
same,Potency,[5],3.72 µM (active)
same,Potency,[7],inactive
same,Potency,[14],9.35 µM (active)
same,Potency,[15],inactive
same,Potency,[8],18.7 µM (active)
same,Potency,[9],inactive
same,Potency,[12],8.33 µM (active)
COc1cc(OC)c(C(=O)CCCN2CCCC2)c(OC)c1,Potency,[1],inactive
same,Potency,[18],inactive
same,Potency,[3],inactive
same,Potency,[13],inactive
same,Potency,[6],inactive
same,Potency,[7],inactive
same,Potency,[8],inactive
same,Potency,[20],18.7 µM (active)
same,Potency,[12],inactive
Cc1cccc(CN2CCN(C(c3ccccc3)c3ccc(Cl)cc3)CC2)c1 (stereo not drawn),Potency,[1],26.4 µM (active)
same,Potency,[18],inactive
same,Potency,[4],inactive
same,Potency,[5],16.6 µM (active)
same,Potency,[6],23.5 µM (active)
same,Potency,[7],23.5 µM (active)
same,Potency,[15],26.4 µM (active)
same,Potency,[10],20.9 µM (active)
Cc1ccc(Nc2nccc(N(C)c3ccc4c(C)n(C)nc4c3)n2)cc1S(N)(=O)=O,Potency,[1],16.6 µM (active)
same,Potency,[2],14.8 µM (active)
same,Potency,[5],3.72 µM (active)
same,Potency,[19],20.9 µM (active)
same,Potency,[6],16.6 µM (active)
same,Potency,[7],16.6 µM (active)
same,Potency,[14],20.9 µM (active)
same,Potency,[15],18.7 µM (active)
same,Potency,[8],16.6 µM (active)
same,Potency,[9],23.5 µM (active)
Cc1cc(=O)c2c(O)c3c(O)cc(=O)c4c3c3c(cc(O)c1c23)C(C)(C)C=4O,Potency,[1],3.32 µM (active)
same,Potency,[3],0.372 µM (active)
same,Potency,[13],0.235 µM (active)
same,Potency,[4],5.9 µM (active)
same,Potency,[5],0.418 µM (active)
same,Potency,[6],0.59 µM (active)
same,Potency,[7],0.264 µM (active)
same,Potency,[15],4.69 µM (active)
same,Potency,[20],4.18 µM (active)
same,Potency,[9],6.62 µM (active)
same,Potency,[10],0.372 µM (active)
same,Potency,[11],2.64 µM (active)
same,Potency,[12],0.296 µM (active)
COc1c2occc2cc2ccc(=O)oc12,Potency,[16],inactive
same,Potency,[2],inactive
same,Potency,[3],inactive
same,Potency,[13],inactive
same,Potency,[4],inactive
same,Potency,[6],inactive
same,Potency,[14],inactive
same,Potency,[15],20.9 µM (active)
same,Potency,[8],inactive
same,Potency,[9],inactive
same,Potency,[10],1.32 µM (active)
same,Potency,[12],5.26 µM (active)
